Activity calls are given as the source filed them. Rule as the data show it, unless noted: active = inhibition above about 33%; inactive = the rest.
Key:
[1] = target: Nuclear receptor coactivator 3 (Homo sapiens) (UniProt Q9Y6Q9); assay: SRC3 coactivator transcriptional activity inhibitors, confirmation, cell-based, luminescence, quadruplicate (AID 588792;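 active = mean inhibition over 43.08%, the solvent-only control mean plus 3 SD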;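 also: 0% = DMSO treated cells and 100% = gossypol at 36 µM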); settings: HEK293 GAL4-SRC3 luciferase reporter, at 3.6 µM, active compounds read high
[2] = system: transactivating tegument protein VP16 (Human herpesvirus 1), Gal4-VP16 luciferase reporter; assay: VP16 transactivation inhibitors, counter-screen for SRC3 inhibitor project, cell-based, luminescence, high throughput (AID 588794; in the data active = inhibition above about 30%); settings: mammalian cells, VP16-driven luciferase reporter luminescence; at 3.6 µM; active compounds read high
[3] = target: Nuclear receptor coactivator 1 (Homo sapiens) (UniProt Q15788); assay: SRC1 coactivator transcriptional activity inhibitors, confirmation, cell-based, luminescence, quadruplicate (AID 588820;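 active = mean inhibition above 46.68%, the untreated control wells mean plus 3 SD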;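 also: 0% = DMSO wells and 100% = gossypol 36 µM treated wells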); settings: HEK293 GAL4-SRC1 luciferase reporter, at 3.6 µM, active compounds read high
[4] = VP16 transactivation inhibitors, counter-screen for SRC1 inhibitor project, cell-based, luminescence, high throughput (AID 588824; in the data active = inhibition above about 25%); settings: cell-based VP16 transactivation luciferase luminescence; at 3.6 µM; active compounds read high
[5] = StAR promoter reporter inhibitors, counter-screen for LRH-1 inverse agonist project, cell-based, luminescence, high throughput (AID 651611; in the data active = inhibition above about 28%); settings: StAR promoter luciferase reporter counterscreen, at 3.6 µM, active compounds read high
[6] = target: Nuclear receptor subfamily 5 group A member 2 (Homo sapiens) (UniProt O00482); assay: LRH-1 (NR5A2) inverse agonists, retest, confirmation, cell-based, luminescence (AID 651613; in the data active = inhibition above about 42%;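 also: HEK293T cells co-transfected with LRH-1 and StAR promoter luciferase reporter; 0% = vehicle wells and 100% = parental cells lacking receptor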); settings: cell-based LRH-1 luciferase reporter, inverse agonism; at 3.6 µM; active compounds read high
[7] = target: Steroidogenic factor 1 (Homo sapiens) (UniProt Q13285); assay: SF1 (NR5A1) inverse agonists, counter-screen for LRH-1 inverse agonist project, cell-based, luminescence, high throughput (AID 651614; in the data active = inhibition above about 44%;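 also: cells cotransfected with StAR promoter reporter and SF1 expression vector; 0% = vehicle on cells with receptor and 100% = vehicle on cells lacking receptor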); settings: cell-based SF1 luciferase reporter, at 3.6 µM, active compounds read high
[8] = VP16 transactivation reporter inhibitors, counter-screen for LRH-1 inverse agonist project, cell-based, luminescence, high throughput (AID 651615); settings: Gal4-VP16 luciferase reporter cells, at 3.6 µM, active compounds read high
[9] = system: transactivating tegument protein VP16 (Human herpesvirus 1); assay: VP16 transactivation reporter inhibitors, counter-screen for SRC2 inhibitor project, cell-based, luminescence, single concentration (AID 652007; in the data active = inhibition above about 36%); settings: cell-based VP16 transactivation luciferase reporter, at 8.9 µM, active compounds read high
[10] = target: Nuclear receptor coactivator 2 (Homo sapiens) (UniProt Q15596); assay: SRC2 coactivator transcriptional activity inhibitors, confirmation, cell-based, luminescence, HEK293, triplicate (AID 652008;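 active = mean inhibition above 46.5%, the solvent-only control mean plus 3 SD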;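 also: 0% = DMSO-treated cells and 100% = Gossypol at 36 µM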); settings: HEK293 GAL4-SRC2 luciferase reporter, at 8.9 µM, active compounds read high

Chain of Nuclear receptor coactivator 3 (Homo sapiens) (Q9Y6Q9 whole entry, looked up, the tested form may be a part): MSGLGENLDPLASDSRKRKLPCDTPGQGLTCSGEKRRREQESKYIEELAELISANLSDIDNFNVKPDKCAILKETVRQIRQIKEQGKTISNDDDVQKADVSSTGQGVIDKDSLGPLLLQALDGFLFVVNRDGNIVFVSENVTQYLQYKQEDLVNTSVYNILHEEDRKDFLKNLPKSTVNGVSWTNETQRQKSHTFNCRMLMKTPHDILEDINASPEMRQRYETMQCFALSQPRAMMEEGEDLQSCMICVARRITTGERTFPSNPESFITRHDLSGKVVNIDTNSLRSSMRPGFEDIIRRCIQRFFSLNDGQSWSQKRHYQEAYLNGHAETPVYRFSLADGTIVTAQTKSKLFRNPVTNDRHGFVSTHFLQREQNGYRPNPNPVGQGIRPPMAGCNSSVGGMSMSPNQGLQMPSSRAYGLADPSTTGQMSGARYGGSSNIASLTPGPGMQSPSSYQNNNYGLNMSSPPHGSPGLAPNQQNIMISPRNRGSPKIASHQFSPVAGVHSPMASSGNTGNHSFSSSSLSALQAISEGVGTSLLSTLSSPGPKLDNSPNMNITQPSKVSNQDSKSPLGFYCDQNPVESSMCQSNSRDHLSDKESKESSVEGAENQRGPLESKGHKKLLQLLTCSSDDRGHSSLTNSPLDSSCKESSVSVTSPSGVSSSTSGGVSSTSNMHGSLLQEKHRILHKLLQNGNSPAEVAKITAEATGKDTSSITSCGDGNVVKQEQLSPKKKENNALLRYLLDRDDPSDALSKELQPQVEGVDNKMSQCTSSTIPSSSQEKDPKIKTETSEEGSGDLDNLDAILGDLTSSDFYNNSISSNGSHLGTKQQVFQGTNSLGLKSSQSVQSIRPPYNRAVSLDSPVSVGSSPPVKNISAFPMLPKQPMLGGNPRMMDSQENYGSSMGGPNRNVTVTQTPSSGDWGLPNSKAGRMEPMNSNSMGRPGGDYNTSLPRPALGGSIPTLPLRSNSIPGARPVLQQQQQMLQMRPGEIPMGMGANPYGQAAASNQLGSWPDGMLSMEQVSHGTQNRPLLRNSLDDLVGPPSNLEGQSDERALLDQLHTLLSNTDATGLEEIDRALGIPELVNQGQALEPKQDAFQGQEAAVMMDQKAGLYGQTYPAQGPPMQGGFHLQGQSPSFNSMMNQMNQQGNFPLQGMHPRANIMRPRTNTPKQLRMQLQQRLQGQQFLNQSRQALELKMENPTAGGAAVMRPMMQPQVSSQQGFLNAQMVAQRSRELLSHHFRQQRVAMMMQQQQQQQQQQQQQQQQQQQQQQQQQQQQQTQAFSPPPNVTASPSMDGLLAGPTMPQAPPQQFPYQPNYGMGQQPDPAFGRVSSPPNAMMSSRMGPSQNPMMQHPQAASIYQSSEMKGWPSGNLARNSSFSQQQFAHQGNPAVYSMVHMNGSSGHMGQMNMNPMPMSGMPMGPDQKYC
Chain of Nuclear receptor coactivator 1 (Homo sapiens) (Q15788 whole entry, looked up, the tested form may be a part): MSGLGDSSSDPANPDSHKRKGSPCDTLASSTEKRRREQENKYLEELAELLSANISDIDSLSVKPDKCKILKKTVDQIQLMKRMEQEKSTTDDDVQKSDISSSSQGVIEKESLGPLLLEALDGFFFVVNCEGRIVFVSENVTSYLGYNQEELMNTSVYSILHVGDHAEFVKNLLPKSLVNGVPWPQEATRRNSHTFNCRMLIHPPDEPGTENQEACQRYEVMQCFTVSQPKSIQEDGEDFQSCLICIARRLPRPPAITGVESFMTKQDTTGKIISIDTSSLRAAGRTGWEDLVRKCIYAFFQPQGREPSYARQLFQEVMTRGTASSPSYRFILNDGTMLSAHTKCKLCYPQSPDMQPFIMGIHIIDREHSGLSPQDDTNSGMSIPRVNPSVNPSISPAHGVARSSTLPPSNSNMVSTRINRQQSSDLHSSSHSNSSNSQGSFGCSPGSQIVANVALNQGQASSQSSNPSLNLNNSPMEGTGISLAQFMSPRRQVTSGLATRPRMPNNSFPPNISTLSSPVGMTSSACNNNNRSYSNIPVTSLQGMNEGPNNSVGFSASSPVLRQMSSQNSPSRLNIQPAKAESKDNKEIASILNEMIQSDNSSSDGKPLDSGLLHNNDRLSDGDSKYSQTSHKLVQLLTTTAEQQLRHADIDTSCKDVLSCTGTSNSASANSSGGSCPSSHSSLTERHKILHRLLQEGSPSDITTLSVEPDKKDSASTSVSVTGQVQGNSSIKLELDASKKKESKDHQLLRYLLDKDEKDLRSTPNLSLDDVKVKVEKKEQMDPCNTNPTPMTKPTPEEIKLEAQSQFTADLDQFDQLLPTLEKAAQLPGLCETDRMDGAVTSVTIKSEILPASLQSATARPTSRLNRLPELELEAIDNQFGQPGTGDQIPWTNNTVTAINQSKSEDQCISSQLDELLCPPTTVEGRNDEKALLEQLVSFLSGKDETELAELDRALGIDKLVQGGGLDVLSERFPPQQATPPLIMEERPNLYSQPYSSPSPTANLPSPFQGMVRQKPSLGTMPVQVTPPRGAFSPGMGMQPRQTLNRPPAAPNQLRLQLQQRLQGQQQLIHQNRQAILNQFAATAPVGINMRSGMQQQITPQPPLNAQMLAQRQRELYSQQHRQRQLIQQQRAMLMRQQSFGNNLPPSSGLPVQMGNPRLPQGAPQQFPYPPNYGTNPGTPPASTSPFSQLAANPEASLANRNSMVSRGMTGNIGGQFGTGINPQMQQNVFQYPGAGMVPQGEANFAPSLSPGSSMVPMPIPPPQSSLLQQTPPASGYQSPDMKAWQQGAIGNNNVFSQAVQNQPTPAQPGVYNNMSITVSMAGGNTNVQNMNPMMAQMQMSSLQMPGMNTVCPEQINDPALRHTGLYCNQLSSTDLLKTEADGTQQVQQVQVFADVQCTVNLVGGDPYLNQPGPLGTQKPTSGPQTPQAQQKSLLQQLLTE
Chain of Steroidogenic factor 1 (Homo sapiens) (Q13285 whole entry, looked up, the tested form may be a part): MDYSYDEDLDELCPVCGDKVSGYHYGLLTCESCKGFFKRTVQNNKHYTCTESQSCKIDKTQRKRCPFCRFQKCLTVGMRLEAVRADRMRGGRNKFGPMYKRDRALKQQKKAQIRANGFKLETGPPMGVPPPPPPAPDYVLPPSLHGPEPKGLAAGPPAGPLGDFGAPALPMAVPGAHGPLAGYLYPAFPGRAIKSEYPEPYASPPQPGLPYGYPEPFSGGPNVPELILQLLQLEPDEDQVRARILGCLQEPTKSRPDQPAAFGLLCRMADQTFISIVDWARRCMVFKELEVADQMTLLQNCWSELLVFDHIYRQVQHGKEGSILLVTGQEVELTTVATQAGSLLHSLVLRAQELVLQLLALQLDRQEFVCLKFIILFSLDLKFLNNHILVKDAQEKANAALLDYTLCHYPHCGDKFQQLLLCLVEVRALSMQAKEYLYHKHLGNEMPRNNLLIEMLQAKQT
Chain of Nuclear receptor subfamily 5 group A member 2 (Homo sapiens) (O00482 whole entry, looked up): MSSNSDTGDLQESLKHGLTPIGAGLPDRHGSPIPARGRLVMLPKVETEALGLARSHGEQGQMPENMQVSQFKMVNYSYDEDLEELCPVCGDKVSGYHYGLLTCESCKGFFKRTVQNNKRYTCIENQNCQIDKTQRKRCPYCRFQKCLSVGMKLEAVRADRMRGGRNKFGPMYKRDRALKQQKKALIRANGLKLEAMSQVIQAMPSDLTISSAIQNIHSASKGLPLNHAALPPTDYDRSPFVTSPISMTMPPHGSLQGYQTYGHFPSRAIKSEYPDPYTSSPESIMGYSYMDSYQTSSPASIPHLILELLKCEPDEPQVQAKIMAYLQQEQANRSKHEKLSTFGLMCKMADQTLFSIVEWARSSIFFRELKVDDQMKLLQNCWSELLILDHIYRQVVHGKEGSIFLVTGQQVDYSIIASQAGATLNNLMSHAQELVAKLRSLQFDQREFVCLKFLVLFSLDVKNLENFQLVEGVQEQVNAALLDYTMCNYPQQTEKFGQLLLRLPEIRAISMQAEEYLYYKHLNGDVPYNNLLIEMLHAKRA

| Structure (SMILES) | inhibition [1] | inhibition [2] | inhibition [3] | inhibition [4] | inhibition [5] | inhibition [6] | inhibition [7] | inhibition [8] | inhibition [9] | inhibition [10] |
| --- | --- | --- | --- | --- | --- | --- | --- | --- | --- | --- |
| CC(C)(C)c1ccc(C(=O)O/N=C(\N)c2ccccc2)cc1 | 74.5% (active) | 73.6% (active) | 61.1% (active) | 58.3% (active) | 61.9% (active) | 55% (active) | 64.8% (active) | 51.1% (active) | 76.9% (active) | 87.7% (active) |
| Cc1nc2c(-c3ccccc3)cnn2c(N)c1-c1ccccc1 | 43.4% (active) | 37.4% (active) | 13.1% (inactive) | 5.33% (inactive) | -35.4% (inactive) | -128% (inactive) | -43.9% (inactive) | -38.5% (inactive) | 19.9% (inactive) | 58.2% (active) |
| O=C(/C=C/Nc1ccccc1Br)c1ccccn1 | 48.5% (active) | 32.8% (active) | 10.4% (inactive) | 33.1% (active) | 58.2% (active) | 42.5% (active) | 62.7% (active) | 36.1% (active) | 64.9% (active) | 82.7% (active) |
| O=C(NCCc1ccccc1F)c1ccc2c(c1)OCCO2 | 67.2% (active) | 57.6% (active) | -11.5% (inactive) | 54.6% (active) | 65.5% (active) | 55.3% (active) | 72.4% (active) | 60.5% (active) | 74.1% (active) | 89.9% (active) |
| CC(=O)NC(c1ccc(C(C)C)cc1)c1ccc2cccnc2c1O (stereo not given) | 74.3% (active) | 58.4% (active) | 65.9% (active) | 60.9% (active) | 89.1% (active) | 105% (active) | 86.2% (active) | 75% (active) | -23.1% (inactive) | 26.8% (inactive) |
| Cc1cc(C(=O)COC(=O)c2ccccc2O)c(C)n1Cc1cccs1 | 85.3% (active) | 84.9% (active) | 71.1% (active) | 74.4% (active) | 85% (active) | 59% (active) | 80.2% (active) | 73.6% (active) | 81% (active) | 92.7% (active) |
| O=C(NC1CCCCC1)C(c1cccnc1)N(C(=O)CCl)c1ccccc1Cl (stereo not given) | 81.8% (active) | 64% (active) | 67.1% (active) | 59.1% (active) | 54.7% (active) | 70.4% (active) | 67.5% (active) | 64.8% (active) | 38.6% (active) | 55.5% (active) |
| COc1ccc(-c2nsc3c(N4CCCCC4C)ncnc23)cc1 (stereo not given) | 84.2% (active) | 80.4% (active) | 70.2% (active) | 68.4% (active) | 80.2% (active) | 59.2% (active) | 80.9% (active) | 67% (active) | 83.1% (active) | 93.3% (active) |
| COC(=O)c1cn(NC(=O)c2cc([N+](=O)[O-])ccc2F)c(=O)c2ccccc12 | 83.8% (active) | 83.6% (active) | 51.1% (active) | 81% (active) | 89% (active) | 102% (active) | 92.9% (active) | 84.3% (active) | 27.7% (inactive) | 64.7% (active) |
| CC(C)(C)c1ccc(C(=O)N2CCCCCC2=O)cc1 | 58% (active) | 41% (active) | 35.8% (inactive) | 33.1% (active) | 45.6% (active) | 62.1% (active) | 56.1% (active) | 56.4% (active) | 63.6% (active) | 89.2% (active) |
| COC1=CC(=O)c2c(ccc3ncnc(N)c23)C1=O | 60.8% (active) | 65.1% (active) | -4.46% (inactive) | 64.3% (active) | 62.4% (active) | 82.8% (active) | 84.6% (active) | 82.1% (active) | 37.5% (active) | 69.5% (active) |
| COc1ccc(-n2ncc3c(N(C)C4CCCCC4)ncnc32)cc1 | 63.9% (active) | 53.6% (active) | 37.6% (inactive) | 40.1% (active) | 30% (active) | -23.3% (inactive) | 28.6% (inactive) | 20.2% (inactive) | 42.7% (active) | 80.3% (active) |
| Nc1ccc(Oc2cccc(Oc3ccc(N)cc3)c2)cc1 | 43.4% (active) | 29.6% (active) | 24.3% (inactive) | 27.6% (active) | 47.8% (active) | 75.6% (active) | 67.8% (active) | 47.5% (active) | 88.8% (active) | 92.8% (active) |
| CC1=C(C(=O)OCc2ccc3c(c2)OCO3)C(c2ccc(F)cc2)NC(=O)N1 (stereo not given) | 77.2% (active) | 66.2% (active) | 70.7% (active) | 67.6% (active) | 49.1% (active) | 71.3% (active) | 62.8% (active) | 85.2% (active) | 16.1% (inactive) | 58.7% (active) |
| Cc1cc(C(=O)CSc2nnc3ccccn23)c(C)n1-c1ccccc1 | 20.3% (inactive) | 15.4% (inactive) | -49.2% (inactive) | -25.1% (inactive) | 23.4% (inactive) | -38.6% (inactive) | 6.01% (inactive) | -26.3% (inactive) | 34.8% (inactive) | 60.7% (active) |
| Cc1ccc(C(=O)Nc2sc(C)c(-c3ccccc3)c2C(N)=O)cc1[N+](=O)[O-] | 64% (active) | 50% (active) | 29.8% (inactive) | 22.4% (inactive) | 47.7% (active) | -41.3% (inactive) | 38.9% (inactive) | 10.9% (inactive) | 71.9% (active) | 74.1% (active) |
| COc1cccc(N2CCN(c3ncnc4c3cnn4-c3ccc(C)cc3C)CC2)c1 | 88.3% (active) | 81.1% (active) | 54.6% (active) | 86.2% (active) | 83.2% (active) | 97.4% (active) | 89.8% (active) | 90.2% (active) | 81.1% (active) | 72.1% (active) |
| CCCc1ccc(C(=O)O/N=C(\N)c2ccccn2)cc1 | 16.8% (inactive) | -24.7% (inactive) | -82.5% (inactive) | -63.2% (inactive) | -12.5% (inactive) | -85.8% (inactive) | 2.79% (inactive) | -41.9% (inactive) | -18.6% (inactive) | 31.1% (inactive) |
| Nc1nc(F)nc2c1ncn2[C@@H]1O[C@H](CO)[C@@H](O)[C@H]1O | 98% (active) | 93.4% (active) | 82.7% (active) | 94.4% (active) | 94.5% (active) | 108% (active) | 96.2% (active) | 98.7% (active) | 76.6% (active) | 77.6% (active) |
| Cc1cc(C(=O)Nc2ccc(Cl)cc2)c(C)n1-c1ccccc1 | 74.9% (active) | 69.7% (active) | 60.1% (active) | 50.3% (active) | 70% (active) | 38% (inactive) | 71.7% (active) | 55.4% (active) | 82.5% (active) | 85.7% (active) |
| C[C@@H](C(=O)Nc1ccc2c(c1)OCCO2)n1c(=O)[nH]c2ccccc2c1=O | 34.5% (inactive) | -0.03% (inactive) | -4.84% (inactive) | -17.6% (inactive) | -11.4% (inactive) | -28.3% (inactive) | 20.2% (inactive) | -18.1% (inactive) | 3.58% (inactive) | 68.7% (active) |
| COc1cccc2c1C(=O)c1c(O)c3c(c(O)c1C2=O)CC(O)(C(=O)CO)CC3OC1CC(N(C)C)C(O)C(C)O1 (stereo not given) | 96.6% (active) | 97% (active) | 85.8% (active) | 96.7% (active) | 85.1% (active) | 107% (active) | 96% (active) | 96.5% (active) | 36.9% (active) | 57.6% (active) |
| CC1(C)N=C(N)N=C(N)N1c1ccc(CCCCc2ccccc2)cc1 | 31.1% (inactive) | 68.2% (active) | 60.1% (active) | 66% (active) | 63.7% (active) | 89.9% (active) | 85.7% (active) | 80.6% (active) | 26.9% (inactive) | 29.4% (inactive) |
| COc1cccc(/C=N/NC(=O)c2c(-c3ccccc3)noc2C)c1O | 38.4% (inactive) | 37.1% (active) | 24.8% (inactive) | 34.6% (active) | 68.8% (active) | 52.1% (active) | 64.6% (active) | 67.5% (active) | 2.72% (inactive) | 33.1% (inactive) |
| Cc1ccc(C(=O)O/N=C(\N)c2ccccn2)c(C)c1 | 60% (active) | 42.3% (active) | 15% (inactive) | 28.9% (active) | 33.2% (active) | 9.46% (inactive) | 36.5% (inactive) | 13.6% (inactive) | 71.3% (active) | 86% (active) |
| Cc1ccc(C(=O)N/N=C/c2ccc([N+](=O)[O-])s2)cc1 | 54.5% (active) | 39.1% (active) | 33.7% (inactive) | 44.4% (active) | 70.3% (active) | 83.9% (active) | 75.6% (active) | 52.3% (active) | 82.5% (active) | 92.4% (active) |
| O=C(O)c1ccccc1C(=O)Nc1ccc(Oc2cccc3ccccc23)cc1 | 26% (inactive) | 32.2% (active) | 28% (inactive) | 21.7% (inactive) | 34.5% (active) | 29.8% (inactive) | 57% (active) | 13.4% (inactive) | 77.6% (active) | 75.2% (active) |
| N#Cc1sc2nccc(Nc3ccccc3)c2c1N | 87.1% (active) | 62.4% (active) | 62.9% (active) | 58.6% (active) | 32.5% (active) | 66.4% (active) | 48.8% (active) | 79.6% (active) | 4.1% (inactive) | 52.2% (active) |
| Cc1nn(-c2ccccc2Cl)c(Cl)c1/C=N/Nc1nc2ccccc2s1 | 64.1% (active) | 73.5% (active) | 48.1% (active) | 57.4% (active) | 82.7% (active) | 21.8% (inactive) | 73.5% (active) | 58.5% (active) | 82.7% (active) | 91.7% (active) |
| CCCN(CC)c1ncnc2[nH]ncc12 | 72.3% (active) | 52.6% (active) | 71.4% (active) | 50.1% (active) | 25.9% (inactive) | 45% (active) | 37.1% (inactive) | 69.2% (active) | -9.97% (inactive) | 43.2% (inactive) |
